Experimental findings from PubChem BioAssay (NCATS) are described below.

Records with an inconclusive call do not appear. Calls of active or inactive are those of the source. Calls follow the shape of the dose curve; as a rule, active = well fitted curve in the direction sought with a large enough effect; inconclusive = small, poorly fitted or top-dose-only effect, or another doubt; inactive = no such curve, though single readings can be large; an effect the other way counts as inactive or inconclusive.
% is scaled to controls: 0 for no effect and ±100 for the full control effect; potency is read from the fitted curve at half-maximal effect.
Also: nearly all actives have a fitted effect of over 70% in size.

The nature of one experiment: Primary qHTS for inhibitors of nuclear receptor binding SET domain protein 2 (NSD2) in an isogenic RCH-ACV NSD2 p.E1099K mutant (9B) (AID 1645876). Particulars: RCH-ACV NSD2 E1099K (9B) viability, CellTiter-Glo, 72 h; series mostly up to 44.9 µM; activity change, negative = viability loss: at the top concentration. In general terms: Quantitative high-throughput screening tests each substance at several concentrations.
Turning to `CCN1CCN(C(=O)N[C@@H](C(=O)N[C@@H]2C(=O)N3C(C(=O)O)=C(CSc4nnnn4C)CS[C@H]23)c2ccc(O)cc2)C(=O)C1=O`, the Potency result is “inactive”.

Consider `Cc1ccc(S(=O)(=O)NC(=O)NC2CCCC2)cc1`, for which the “activity change, negative = viability loss” value was 8.7% (inactive).

`Nc1ccc(C(=O)NCC(=O)O)cc1`: the “activity change, negative = viability loss” value is 4.78% (inactive).

For `O=C(O)c1ccc(S(=O)(=O)N(Cl)Cl)cc1`, the “activity change, negative = viability loss” value was 5.02% (inactive).

Take `FC(F)(F)C(F)(F)C(F)(F)C(F)(F)C(F)(F)C(F)(F)C(F)(F)C(F)(F)Br`: the result was inactive.

For the molecule `CCCCNC(=O)NS(=O)(=O)c1ccc(N)cc1`, the “activity change, negative = viability loss” value was -4.51% (inactive).

`CC[C@H](c1ccc(O)cc1)[C@@H](CC)c1ccc(O)cc1`: the Potency is 11.9 µM (active).

Consider `C[N+]12CCC(CC1)C(OC(=O)C(O)(c1ccccc1)c1ccccc1)C2` (stereo unspecified), for which the “activity change, negative = viability loss” value is 2.23% (inactive).

Consider `Cc1cc(C)cc(OCC2CNC(=O)O2)c1` (stereo unspecified), for which the “activity change, negative = viability loss” value was 3.57% (inactive).

Turning to `CN1CCN(CCC(=O)N2c3ccccc3Sc3ccc(C(F)(F)F)cc32)CC1`, the Potency is 15 µM (active).

For the molecule `O[C@@H](c1cc(C(F)(F)F)nc2c(C(F)(F)F)cccc12)[C@H]1CCCCN1`, the Potency is 7.5 µM (active).

As to `CC(=O)Oc1ccc(C)cc1`, the outcome was inactive.

Turning to `CCCCCCCCOc1ccc(C(=O)c2ccccc2)c(O)c1`, the “activity change, negative = viability loss” value is -12.7% (inactive).

On to `CCN(CC)CCOC(=O)C1(c2ccccc2)CCCC1`, for which the “activity change, negative = viability loss” value is -3.78% (inactive).

`N[C@H](C(=O)O)[C@@H](O)c1ccc(O)c(O)c1`: the “activity change, negative = viability loss” value was -20.3% (inactive).

`NC(=O)n1c(O)c(C(=O)c2cccs2)c2cc(Cl)ccc21`: the “activity change, negative = viability loss” value was 6.62% (inactive).

As for `CC1CCc2c(N3CCC(O)CC3)c(F)cc3c(=O)c(C(=O)O)cn1c23` (stereo unspecified), the “activity change, negative = viability loss” value was -17.9% (inactive).

Consider `CC(=O)N[C@@H](CCC(=O)O)C(=O)O`, for which the “activity change, negative = viability loss” value was 7.49% (inactive).

Another experiment is described as follows: Primary qHTS for inhibitors of nuclear receptor binding SET domain protein 2 (NSD2) in an RCH-ACV wild type WT cells (2C) (AID 1645877). Particulars: RCH-ACV (leukaemia line) NSD2 WT (2C) viability, CellTiter-Glo, 72 h; series mostly up to 44.9 µM; activity change, negative = cell killing: at the top concentration.
In the case of `CCN1CCN(C(=O)N[C@@H](C(=O)N[C@@H]2C(=O)N3C(C(=O)O)=C(CSc4nnnn4C)CS[C@H]23)c2ccc(O)cc2)C(=O)C1=O`, the “activity change, negative = cell killing” value was -3.66% (inactive).

As for `Nc1ccc(C(=O)NCC(=O)O)cc1`, the “activity change, negative = cell killing” value is -3.82% (inactive).

Turning to `CCCCNC(=O)NS(=O)(=O)c1ccc(N)cc1`, the “activity change, negative = cell killing” value was -1.68% (inactive).

For the molecule `CC[C@H](c1ccc(O)cc1)[C@@H](CC)c1ccc(O)cc1`, the Potency is 8.41 µM (active).

On to `O[C@@H](c1cc(C(F)(F)F)nc2c(C(F)(F)F)cccc12)[C@H]1CCCCN1`, for which the Potency is 7.5 µM (active).

In the case of `CC(=O)Oc1ccc(C)cc1`, the result was inactive.

With `NC(=O)n1c(O)c(C(=O)c2cccs2)c2cc(Cl)ccc21`, the result was inactive.

Regarding `CC(=O)N[C@@H](CCC(=O)O)C(=O)O`, the “activity change, negative = cell killing” value was 7.95% (inactive).
